The results in this text go back to PubChem BioAssay AID588342 (National Center for Advancing Translational Sciences (NCATS), 2011).

Hit rate of the full screen: of about 360,000 compounds, about 25,000 (6.9%) were called active. Where a call stands in place of a potency, no number is given. About 9% were inconclusive and are not listed. Calls come from the whole dose curve; as a rule, active = well fitted inhibition curve with a large enough effect; inconclusive = small, poorly fitted or top-dose-only effect; inactive = flat fitted curve, though single readings scatter. The sample as a whole holds a higher share of actives than the screen did.

Luciferin 4-monooxygenase (Photinus pyralis), sequence (P08659 whole entry, looked up): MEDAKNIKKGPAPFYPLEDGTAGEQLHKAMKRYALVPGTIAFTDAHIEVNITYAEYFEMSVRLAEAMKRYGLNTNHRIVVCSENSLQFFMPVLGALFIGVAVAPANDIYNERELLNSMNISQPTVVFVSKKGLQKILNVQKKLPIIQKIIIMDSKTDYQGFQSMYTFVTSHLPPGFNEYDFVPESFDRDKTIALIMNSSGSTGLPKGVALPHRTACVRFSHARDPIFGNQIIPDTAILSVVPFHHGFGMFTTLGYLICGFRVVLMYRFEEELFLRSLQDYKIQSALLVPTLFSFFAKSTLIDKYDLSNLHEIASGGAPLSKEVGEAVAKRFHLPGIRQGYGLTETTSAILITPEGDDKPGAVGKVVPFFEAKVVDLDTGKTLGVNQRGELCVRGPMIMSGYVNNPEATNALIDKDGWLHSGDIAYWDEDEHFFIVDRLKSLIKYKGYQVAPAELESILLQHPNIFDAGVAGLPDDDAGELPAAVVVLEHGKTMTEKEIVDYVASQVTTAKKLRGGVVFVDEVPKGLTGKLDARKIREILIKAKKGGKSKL

This experiment addresses Luciferin 4-monooxygenase (Photinus pyralis) (UniProt P08659). As to the kind of experiment: qHTS profiling assay for firefly luciferase inhibitor/activator using purifed enzyme and Km concentrations of substrates (counterscreen for miR-21 project). Note: nearly all actives have a fitted effect of over 55% in size. The settings on record: purified FLuc, luminescence inhibition; series mostly up to 57.5 µM. The text has this: MLPCN Grant: 1 R21 NS059478-01 (miR-21 grant) Assay Provider: NCGC NCGC Assay Overview: Firefly (Photinus pyralis) luciferase is one of the most commonly used transcriptional reporters for a number of reasons. It is considered one of the more dynamically responsive reporters -that is, responsive to changes in reporter transcription - as it requires no post-translational modifications and is enzymatically active directly after protein synthesis (Wood, 1998). Additionally, the half-life of the luciferase protein is short relative to other reporter-gene products (Wood, 1995). Whereas reporters with long half-lives potentially allow for increased signal due to accumulation of reporter-gene product, once accumulated in the cell, dynamic changes in reporter-gene expression may be difficult to detect(Fan and Wood, 2007; Almond et al., 2004). It has been shown that wild-type P. pyralis luciferase has a half-life of approximately […] hours in mammalian cells (Thompson et al., 1991). Firefly luciferase reporter-gene assays are also generally considered one of the most sensitive assay types (Wood, 1995; Wood, 1998). Although light produced in a bioluminescence reaction is of lower intensity than that produced during fluorescence emission, this is offset by little to no background light inherent to luminescent assays. Thus the luciferase reporter can be expressed at much lower levels than fluorescent proteins while still providing robust signal. # However, it was initially observed, in 1991, by Thompson et al., that compounds that resemble the substrates of firefly luciferase (FLuc) can act as competitive inhibitors of the enzyme, and that these compounds, upon interaction with luciferase in the cell, can actually stabilize the protein and increase its half-life. Accumulated intracellular FLuc protein can be measured as an increase in luminescence signal, upon addition of detection reagents (which contain high concentrations of FLuc substrates) commonly used in high-throughput screening. In cell-based reporter gene assays that use FLuc as the reporter gene to quantitate the potential influence of a given compound against the target biology, this apparent increase in luminescence can mistakenly be interpreted as identification of a compound that is active against the target of interest. This is the case for the miR-21 FLuc reporter gene assay used to identify inhibitors of the miR-21 pathway (PubChem AID 2289) - compounds of interest will inhibit miR-21 biogenesis/expression or activity, and are identified by causing an increase in luminescence, due to increased FLuc translation. However, FLuc inhibitory compounds that stabilize the FLuc protein will give an identical read-out, making it difficult to distinguish compounds that are active against the target from those active against FLuc. Previous profiling work to determine the prevalence of compounds that affect FLuc enzymatic activity (PubChem AID 411) identified that ~3% of the MLSMR library (then at ~72K) inhibited FLuc. […] Since the MLSMR had grown to ~350K compounds, and since it was expected that a significant percentage of compounds found active in the miR-21 FLuc assay would be FLuc inhibitors, the library was screened for activity against FLuc using a biochemical assay of purified FLuc and KM concentrations of FLuc substrates (D-luciferin and ATP).
NCGC Assay Protocol Summary: Reagents: 50mM Tris acetate, pH 7.5; 10mM Mg acetate; 10uM D-luciferin (Sigma #L9504); 10uM ATP; 0.01% Tween-20; 0.05% BSA; 10nM P. pyralis luciferase (Sigma #L9506) Control compounds used were two known firefly luciferase inhibitors (compounds (2) and (5) in Auld et al., 2010), and DMSO. […]
Background: In qHTS, concentration-response curves come from the screen itself.
For `CCc1ccccc1NC(=O)c1ccc2snnc2c1`, the Potency entry is “inactive”.

Turning to `Cc1oc2ncn(CC(C)C)c(=O)c2c1C(=O)N1CCN(c2ccccc2F)CC1`, the Potency entry was “inactive”.

For `COC(=O)c1ccccc1NS(=O)(=O)c1ccc2[nH]c(=O)[nH]c2c1`, the Potency result is “inactive”. In the case of `CCCCN(C)S(=O)(=O)c1ccc(C(=O)Nc2sc3c(c2C(N)=O)CC(C)(C)NC3(C)C)cc1` it was “inactive”; in that of `Cc1ccccc1C(=O)Nc1nnc(S(=O)(=O)N(C)c2ccc(Cl)cc2)s1`, “inactive”; in that of `O=C(Nc1cccc2ncccc12)c1ccc(-c2ccc(Cl)cc2Cl)o1`, 12 µM (active). As to `CCn1c(=O)cc(OCC(=O)Nc2cc(Cl)c(OC)cc2OC)c2ccccc21`, the Potency entry is “inactive”. Consider `O=C(COc1ccc(Cl)cc1)Nc1ccc2oc(=O)ccc2c1`, for which the Potency entry was “inactive”. Next, `COc1ccc(-c2cc(C(F)(F)F)n3nc(-c4ccccc4)cc3n2)cc1OC`: “inactive”; `S=C(NCc1ccc2c(c1)OCO2)NCc1ccco1`: “inactive”. In the case of `COc1ccc(C(=O)Cn2nnc(-c3ccc(N4CCOCC4)cc3)n2)cc1OC` it was 8.49 µM (active).

As to `Cc1ccc(CCNC(=O)C2CCN(c3nnc(-n4cccc4CNc4ccc(C)cc4)s3)CC2)cc1`, the Potency entry is “inactive”. In the case of `CCOC(=O)c1ccccc1NC(=O)CCc1c(C)nc2c(c1C)c(=O)n(C)c(=O)n2C` it was “inactive”; in that of `COC(=O)c1ccc(NC(=O)c2cccc3c2C(=O)N(C2CCCCC2)C3)cc1`, “inactive”; in that of `O=C(COc1cc(Cl)c(Cl)cc1Cl)NCCc1ccccn1`, “inactive”. In the case of `Cc1ccc(CN2CC(C(=O)NNC(=O)Cn3ccc(C(F)(F)F)n3)CC2=O)cc1` (configuration not stated) it was “inactive”; in that of `COc1ccc(-c2cn3ccc(C)cc3n2)cc1`, 0.19 µM (active); in that of `COc1ccc([C@H]2CC(=O)C=C(c3ccc(OC(F)(F)F)cc3)C2)cc1OC`, “inactive”.

In the case of `CCOc1ccc(OCC)c(NS(=O)(=O)c2ccc3[nH]c(=O)ccc3c2)c1`, the Potency result is “inactive”. In the case of `NS(=O)(=O)c1ccc(NS(=O)(=O)/C=C/c2ccccc2)cc1` it was “inactive”. In the case of `O=C(NCCc1ccccn1)c1cccnc1Oc1ccc(Cl)cc1` it was “inactive”; in that of `CN(c1ccccc1)S(=O)(=O)c1cc(C(=O)Nc2nc3ccccc3[nH]2)ccc1Cl`, “inactive”; in that of `COc1ccc(OCCn2cc(C(=O)C3CCCCC3)c3ccccc32)cc1`, “inactive”. Next, `O=C(CN1CCN(c2ccccc2O)CC1)NC(=O)NCc1ccccc1`: “inactive”; `COc1ccc2[nH]c3ccc(OC)cc3c2c1`: 21.3 µM (active); `Cn1c(=O)n(C)c2cc(/C=N/NC(=O)c3cccc(Br)c3)ccc21`: “inactive”. Consider `CCOc1ccc(C(C)NC(=O)CN2C(=O)NC3(CCCCC3)C2=O)cc1OCC` (configuration not stated), for which the Potency entry is “inactive”. In the case of `COc1ccc(-n2cnc3cc(C(=O)NC4CCCC4)ccc32)cc1` it was “inactive”; in that of `CN1C(=O)/C(=C/c2ccco2)SC1=Nc1cccc(C(=O)O)c1`, “inactive”.

Turning to `O=C(CCCCCNC(=O)c1ccccc1)N/N=C/c1ccccc1`, the Potency result was “inactive”. Next, `CC1CCCC(C)N1C(=O)COC(=O)COc1ccccc1C#N` (configuration not stated): “inactive”; `Cc1nc(SCCOc2ccc(Cl)cc2)[nH]c(=O)c1Cc1ccccc1`: “inactive”. Next, `Cc1cc(C(=O)Nc2nnc(C3CC3)s2)c(C)s1`: 13.5 µM (active); `COC(=O)CN(c1nc(C)c(Cl)c(OC)n1)S(=O)(=O)c1ccc(C)cc1`: “inactive”; `COc1ccccc1-c1nnc(NC(=O)c2ccc3ncsc3c2)o1`: 13.5 µM (active).

Take `Cc1ccc(C)c(N2CCN(C(=O)C3CCC(CNS(=O)(=O)c4cccs4)CC3)CC2)c1` (configuration not stated): the Potency result was “inactive”. In the case of `Cc1cccc(C)c1NC(=O)Nc1ccccc1-n1ccnc1` it was “inactive”. Next, `O=C(CSc1ncnc2scc(-c3ccccc3)c12)NCc1ccc2c(c1)OCO2`: “inactive”; `CCOc1cc(/C=C2\SC(N3CCCCC3)=NC2=O)ccc1O`: 10.7 µM (active).

`C/C(=N\c1nc2ccccc2n1C)c1cc(Cl)ccc1O`: the Potency entry was “inactive”. In the case of `CC1(C)O[C@@H]2[C@H](O1)[C@@H](COS(=O)(=O)O)O[C@H]2n1cnc2c(=O)[nH]cnc21` it was “inactive”; in that of `Cc1nnc(N2CCCC(C(=O)NCCN(C)C)C2)c2nn(-c3ccccc3)c(C)c12` (configuration not stated), “inactive”; in that of `CCOC(=O)C1(Cc2ccccc2C)CCCN(C(=O)c2ccc(COC)o2)C1` (configuration not stated), 21.3 µM (active). In the case of `CCCCn1c(N)c(N(CCC(C)C)C(=O)COC(=O)c2cccnc2OCC)c(=O)[nH]c1=O` it was “inactive”; in that of `O=C(/C=C/c1c(F)cccc1Cl)Nc1nn[nH]n1`, “inactive”. As to `COC(=O)COc1ccc2c(c1C)O/C(=C\c1ccco1)C2=O`, the Potency is 2.13 µM (active). In the case of `O=C(Nc1ccc(S(=O)(=O)N2CCC(c3nc4ccccc4s3)CC2)cc1)c1ccccc1F` it was “inactive”. In the case of `CCOc1ccc(C(=O)Nc2c3c(nn2-c2ccccc2)CS(=O)(=O)C3)cc1` it was “inactive”. As for `Cc1ccc(F)cc1NC(=O)CSCc1c(C)noc1C`, the Potency result was “inactive”.

For the molecule `O=c1[nH]c2cc(Br)ccc2n2cccc12`, the Potency result is “inactive”.

On to `COc1ccc(/C=N/NC(=O)CNC(=O)c2ccc(S(=O)(=O)N3CCCC3)cc2)c(OC)c1`, for which the Potency result is “inactive”. In the case of `O=C(N/N=C/c1ccco1)c1csc2c1CCCC2` it was 15.1 µM (active).
